# Results taken from the supplement of paper PMC10849652.
# The full data set covers some 7,900 targets. This sample favours those with a hit. About 0.6% of all pairs of compound and target were hits. Values without a mark were called inactive.
# Key:
# Assay in all cases: log2 fold change, soluble protein after heating vs DMSO (PISA); higher = thermal stabilisation; K562 cells, 10 uM, 30 min; active = over 0.2 and 3.5 SD of the protein, either way, in both replicates (recomputed)
# [1] = compound: C1=CC=C(C=C1)[C@H](COC2=CC3=C(C=C2)NC(=O)N3)NC(=O)C4=CC=CN(C4=O)CC5=CC(=C(C=C5)F)F
# Procedure, shortened: (§1)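 K562 cells at 2×10^6 cells/mL were given 10 μM compound for 30 min. Aliquots then went through 3 min of heating across 48°C-58°C, were pooled, and were extracted in PBS with 0.5% NP-40 at 4°C, and the supernatant after 21,000xg for 90 min was quantified by TMTpro 16plex LC-MS/MS with channel sums equalised. Thermal stability relative to control samples, from duplicates, is given as log2 fold change.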
# [2] = compound: CC1=C(SC2=C1C(=N[C@H](C3=NN=C(N32)C)CC(=O)N)C4=CC=C(C=C4)Cl)C
# Procedure, shortened: as §1
# [3] = compound: CC1=C2C(=CC=C1)N=C(N(C2=O)C3=CC=CC=C3C)CN4C=NC5=C(N=CN=C54)N
# Procedure, shortened: as §1
# [4] = compound: Cc1sc2c(c1C)C(c1ccc(Cl)cc1)=N[C@@H](CC(=O)OC(C)(C)C)c1nnc(C)n1-2
# Procedure, shortened: as §1
# [5] = compound: c1ccc([C@@H]2C[C@H]2NC2CCNCC2)cc1
# Procedure, shortened: as §1
# Chain of UniProt Q8N573 (Q8N573 whole entry, looked up): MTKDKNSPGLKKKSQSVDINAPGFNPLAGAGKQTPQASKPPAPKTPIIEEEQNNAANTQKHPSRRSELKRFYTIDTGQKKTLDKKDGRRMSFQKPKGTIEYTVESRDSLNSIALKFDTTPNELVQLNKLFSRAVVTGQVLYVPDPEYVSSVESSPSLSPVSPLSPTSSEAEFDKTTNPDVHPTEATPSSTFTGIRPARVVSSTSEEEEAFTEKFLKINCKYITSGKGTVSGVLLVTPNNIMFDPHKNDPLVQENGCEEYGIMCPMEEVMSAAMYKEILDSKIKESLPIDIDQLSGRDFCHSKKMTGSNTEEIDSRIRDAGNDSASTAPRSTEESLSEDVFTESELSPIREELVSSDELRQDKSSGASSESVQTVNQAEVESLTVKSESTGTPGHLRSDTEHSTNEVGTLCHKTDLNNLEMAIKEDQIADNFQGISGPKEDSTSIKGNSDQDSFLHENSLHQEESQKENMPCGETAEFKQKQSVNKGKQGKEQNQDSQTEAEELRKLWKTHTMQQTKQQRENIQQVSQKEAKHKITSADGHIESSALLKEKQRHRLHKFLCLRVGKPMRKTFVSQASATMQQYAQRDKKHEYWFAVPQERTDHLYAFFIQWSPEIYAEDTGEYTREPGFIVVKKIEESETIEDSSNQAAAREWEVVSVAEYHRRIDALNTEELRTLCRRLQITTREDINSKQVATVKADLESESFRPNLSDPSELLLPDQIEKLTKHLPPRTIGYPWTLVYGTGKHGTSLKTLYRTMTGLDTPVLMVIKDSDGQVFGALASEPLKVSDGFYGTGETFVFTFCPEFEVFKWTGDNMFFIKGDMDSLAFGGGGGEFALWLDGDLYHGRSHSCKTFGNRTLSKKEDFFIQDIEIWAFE
# Chain of UniProt Q9H3L0 (Q9H3L0 whole entry, looked up): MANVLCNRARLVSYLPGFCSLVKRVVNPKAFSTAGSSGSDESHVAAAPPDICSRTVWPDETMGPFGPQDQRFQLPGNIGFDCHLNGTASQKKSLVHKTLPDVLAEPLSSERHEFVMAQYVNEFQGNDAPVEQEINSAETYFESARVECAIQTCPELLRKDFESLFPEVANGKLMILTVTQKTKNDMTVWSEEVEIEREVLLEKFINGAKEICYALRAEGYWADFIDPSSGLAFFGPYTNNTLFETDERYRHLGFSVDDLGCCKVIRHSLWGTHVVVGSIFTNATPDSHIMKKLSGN
# Chain of UniProt Q7Z3U7 (Q7Z3U7 whole entry, looked up): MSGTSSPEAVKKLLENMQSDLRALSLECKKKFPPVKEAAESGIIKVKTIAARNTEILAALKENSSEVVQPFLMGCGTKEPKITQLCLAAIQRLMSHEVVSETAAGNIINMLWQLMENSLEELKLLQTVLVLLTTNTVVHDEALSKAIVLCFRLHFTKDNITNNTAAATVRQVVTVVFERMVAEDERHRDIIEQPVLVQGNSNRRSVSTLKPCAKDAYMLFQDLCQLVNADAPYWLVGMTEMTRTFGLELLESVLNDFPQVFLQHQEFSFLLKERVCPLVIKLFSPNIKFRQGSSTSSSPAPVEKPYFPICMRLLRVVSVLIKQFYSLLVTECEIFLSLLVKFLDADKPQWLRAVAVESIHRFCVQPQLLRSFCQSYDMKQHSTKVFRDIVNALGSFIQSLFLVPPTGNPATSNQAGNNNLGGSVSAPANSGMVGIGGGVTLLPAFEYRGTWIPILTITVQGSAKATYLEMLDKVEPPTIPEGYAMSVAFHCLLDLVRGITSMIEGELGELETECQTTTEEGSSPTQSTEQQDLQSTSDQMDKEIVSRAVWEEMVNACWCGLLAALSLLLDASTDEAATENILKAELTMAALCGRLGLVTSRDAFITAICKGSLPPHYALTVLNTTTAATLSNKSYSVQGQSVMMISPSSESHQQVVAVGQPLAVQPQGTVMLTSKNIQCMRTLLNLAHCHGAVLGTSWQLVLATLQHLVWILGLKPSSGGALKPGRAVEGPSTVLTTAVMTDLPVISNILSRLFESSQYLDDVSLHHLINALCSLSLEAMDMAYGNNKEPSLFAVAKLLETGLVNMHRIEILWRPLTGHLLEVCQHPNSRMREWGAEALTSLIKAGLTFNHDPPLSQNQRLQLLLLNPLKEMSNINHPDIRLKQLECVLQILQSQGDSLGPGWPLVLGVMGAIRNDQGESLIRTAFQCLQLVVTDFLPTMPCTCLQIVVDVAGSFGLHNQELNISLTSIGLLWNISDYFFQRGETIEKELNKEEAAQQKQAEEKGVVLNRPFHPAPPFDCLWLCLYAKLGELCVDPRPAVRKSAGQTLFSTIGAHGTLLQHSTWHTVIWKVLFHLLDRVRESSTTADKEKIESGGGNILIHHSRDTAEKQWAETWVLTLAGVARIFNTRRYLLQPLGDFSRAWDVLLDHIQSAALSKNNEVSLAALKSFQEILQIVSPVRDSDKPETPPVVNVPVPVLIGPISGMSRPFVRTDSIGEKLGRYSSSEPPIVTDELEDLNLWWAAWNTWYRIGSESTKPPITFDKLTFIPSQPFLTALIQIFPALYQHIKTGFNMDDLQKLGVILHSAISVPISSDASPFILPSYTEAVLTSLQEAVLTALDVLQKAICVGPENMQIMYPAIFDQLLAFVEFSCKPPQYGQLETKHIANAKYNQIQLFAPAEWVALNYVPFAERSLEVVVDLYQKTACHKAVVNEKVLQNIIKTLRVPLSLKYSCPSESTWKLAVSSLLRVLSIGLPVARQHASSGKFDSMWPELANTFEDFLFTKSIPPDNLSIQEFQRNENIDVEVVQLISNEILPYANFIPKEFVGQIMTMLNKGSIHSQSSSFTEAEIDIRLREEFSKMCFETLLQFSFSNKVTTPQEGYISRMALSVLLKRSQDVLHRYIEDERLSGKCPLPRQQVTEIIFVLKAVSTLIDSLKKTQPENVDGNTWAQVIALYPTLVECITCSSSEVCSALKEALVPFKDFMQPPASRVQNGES
# Chain of UniProt Q9H8H0 (Q9H8H0 whole entry, looked up): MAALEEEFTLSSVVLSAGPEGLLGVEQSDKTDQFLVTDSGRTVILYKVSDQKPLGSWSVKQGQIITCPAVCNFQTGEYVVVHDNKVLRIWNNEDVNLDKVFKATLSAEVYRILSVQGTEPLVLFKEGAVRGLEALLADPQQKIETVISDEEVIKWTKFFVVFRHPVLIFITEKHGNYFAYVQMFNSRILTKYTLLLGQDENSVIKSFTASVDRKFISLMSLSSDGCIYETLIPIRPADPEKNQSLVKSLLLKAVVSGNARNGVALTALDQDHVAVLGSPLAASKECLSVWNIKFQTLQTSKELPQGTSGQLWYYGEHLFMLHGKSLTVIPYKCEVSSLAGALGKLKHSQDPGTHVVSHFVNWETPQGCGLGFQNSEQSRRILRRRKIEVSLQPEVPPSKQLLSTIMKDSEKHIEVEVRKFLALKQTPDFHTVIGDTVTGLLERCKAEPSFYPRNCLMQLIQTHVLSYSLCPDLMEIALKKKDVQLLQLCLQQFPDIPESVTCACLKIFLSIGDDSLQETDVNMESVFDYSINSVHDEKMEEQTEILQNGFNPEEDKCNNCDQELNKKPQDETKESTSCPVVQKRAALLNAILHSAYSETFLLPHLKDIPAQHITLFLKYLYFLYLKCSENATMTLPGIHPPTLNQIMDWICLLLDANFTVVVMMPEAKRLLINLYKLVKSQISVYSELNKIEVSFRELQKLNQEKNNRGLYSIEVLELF
# Chain of UniProt Q8IXH7 (Q8IXH7 whole entry, looked up): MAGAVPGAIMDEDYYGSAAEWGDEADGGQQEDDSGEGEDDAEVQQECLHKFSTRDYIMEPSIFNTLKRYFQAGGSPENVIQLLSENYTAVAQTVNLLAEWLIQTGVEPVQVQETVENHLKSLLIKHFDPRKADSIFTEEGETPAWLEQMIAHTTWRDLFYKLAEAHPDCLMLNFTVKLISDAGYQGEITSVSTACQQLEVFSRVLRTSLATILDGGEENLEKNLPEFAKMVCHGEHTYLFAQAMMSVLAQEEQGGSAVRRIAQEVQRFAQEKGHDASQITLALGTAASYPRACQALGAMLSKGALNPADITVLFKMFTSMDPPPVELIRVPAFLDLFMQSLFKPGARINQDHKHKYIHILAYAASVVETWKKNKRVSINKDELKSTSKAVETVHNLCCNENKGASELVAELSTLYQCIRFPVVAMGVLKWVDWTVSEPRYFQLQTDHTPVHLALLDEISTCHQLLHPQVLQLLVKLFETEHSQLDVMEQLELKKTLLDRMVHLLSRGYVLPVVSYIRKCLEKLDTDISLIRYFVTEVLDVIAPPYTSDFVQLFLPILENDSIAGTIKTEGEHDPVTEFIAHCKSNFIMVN
# Chain of UniProt Q9UH92 (Q9UH92 whole entry, looked up): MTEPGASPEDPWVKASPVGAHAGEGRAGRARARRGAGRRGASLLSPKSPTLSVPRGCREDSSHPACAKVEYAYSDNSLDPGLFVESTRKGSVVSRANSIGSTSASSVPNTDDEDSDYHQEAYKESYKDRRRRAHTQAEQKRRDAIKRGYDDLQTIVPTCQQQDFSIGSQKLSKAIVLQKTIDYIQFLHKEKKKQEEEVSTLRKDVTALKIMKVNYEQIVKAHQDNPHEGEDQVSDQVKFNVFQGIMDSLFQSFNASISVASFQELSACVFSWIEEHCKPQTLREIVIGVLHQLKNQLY
# Chain of UniProt Q15014 (Q15014 whole entry, looked up): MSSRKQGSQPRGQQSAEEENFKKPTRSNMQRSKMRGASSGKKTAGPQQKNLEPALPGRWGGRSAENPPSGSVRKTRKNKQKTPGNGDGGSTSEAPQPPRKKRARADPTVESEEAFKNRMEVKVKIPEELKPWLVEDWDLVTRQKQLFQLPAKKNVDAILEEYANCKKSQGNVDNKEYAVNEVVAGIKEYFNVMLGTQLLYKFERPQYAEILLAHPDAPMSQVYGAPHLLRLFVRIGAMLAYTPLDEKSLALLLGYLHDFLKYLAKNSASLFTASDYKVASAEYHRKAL
# Chain of UniProt P00846 (P00846 whole entry, looked up): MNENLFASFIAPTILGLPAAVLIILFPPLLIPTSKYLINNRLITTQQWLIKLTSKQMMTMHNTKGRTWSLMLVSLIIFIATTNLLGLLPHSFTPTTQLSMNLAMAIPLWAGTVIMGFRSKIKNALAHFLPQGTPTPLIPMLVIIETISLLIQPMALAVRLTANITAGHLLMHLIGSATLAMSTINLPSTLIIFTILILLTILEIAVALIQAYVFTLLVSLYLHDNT
Target,log2 fold change [1],log2 fold change [2],log2 fold change [3],log2 fold change [4],log2 fold change [5]
NSDHL (UniProt Q15738),0.029,0.047,0.019,0,-0.034
NQO1 (UniProt P15559),0.07,0.122,0.083,-0.015,-0.072
NFATC3 (UniProt Q12968),-0.03,0.081,0.12,0.16,0.065
NOL11 (UniProt Q9H8H0),0.007,0,-0.008,-0.014,0.025
MRPS9 (UniProt P82933),-0.001,0.008,-0.025,0.034,0.025
MMADHC (UniProt Q9H3L0),0.056,-0.155,0.057,0.088,0.077
MTHFD1 (UniProt P11586),-0.059,0.024,0.018,-0.013,-0.019
MT-ATP6 (UniProt P00846),-0.828 (active),-0.065,0.076,-0.223,-0.035
NARS2 (UniProt Q96I59),0,0.057,0.059,0,-0.027
MRPS16 (UniProt Q9Y3D3),-0.006,-0.033,-0.009,0.014,-0.074
NOP53 (UniProt Q9NZM5),0.103,-0.332,-0.415,0.353,0.097
NCAPD2 (UniProt Q15021),-0.078,0.04,0.044,0.016,0.007
MORF4L2 (UniProt Q15014),0.089,0.001,-0.002,0.028,0.091
NDFIP1 (UniProt Q9BT67),0.035,-0.162,-0.076,-0.111,0.052
MRPS24 (UniProt Q96EL2),-0.016,-0.026,-0.026,0.148,0.037
NASP (UniProt P49321),-0.009,0.049,0.054,-0.022,0.013
MRPS17 (UniProt Q9Y2R5),-0.031,-0.044,-0.011,0.06,-0.064
NAA38 isoform 2 (UniProt Q9BRA0),0.038,0.057,-0.013,-0.029,-0.124
MRPS5 (UniProt P82675),-0.017,0.009,-0.03,0.063,-0.077
NPC1L1 (UniProt Q9UHC9),0.183,0.063,0.024,0.007,0.047

Target,log2 fold change [1],log2 fold change [2],log2 fold change [3],log2 fold change [4],log2 fold change [5]
PAFAH2 (UniProt Q99487),-0.191,0.016,0.066,-0.117,-0.141
MIS12 (UniProt Q9H081),-0.02,0.013,0.064,-0.117,-0.022
MON2 isoform 5 (UniProt Q7Z3U7),-0.023,0.016,0.109,-0.025,-0.073
NSMCE4A (UniProt Q9NXX6),0.123,0.03,-0.088,-0.037,-0.014
NUDCD2 (UniProt Q8WVJ2),-0.037,0.113,0.099,0.017,0.037
OPA1 isoform 2 (UniProt O60313),-0.054,0.028,0.021,-0.03,-0.037
MRPS26 (UniProt Q9BYN8),-0.075,0.061,-0.012,-0.009,0.013
MOB2 isoform 3 (UniProt Q70IA6),-0.015,0.129,,0.067,-0.096
OXR1 isoform 2 (UniProt Q8N573),,0.126,0.025,-0.035,-0.101
NRF1 isoform 4 (UniProt Q16656),-0.045,0.001,0.085,-0.043,-0.039
MPHOSPH8 isoform 2 (UniProt Q99549),,-0.064,-0.009,0.089,0.061
MLH1 (UniProt P40692),0.192,0.007,,-0.109,-0.065
NNMT (UniProt P40261),0.021,0.051,0.078,-0.009,-0.055
"NA, A0A2R8Y3M9",-0.093,-0.069,,,0.161
OSBPL3 (UniProt Q9H4L5),,-0.077,-0.035,0.292,0.14
MT-ND1 (UniProt P03886),-0.024,-0.12,-0.24,-0.102,0.177
NOP56 (UniProt O00567),0.045,-0.289,-0.281,0.154,0.024
NDUFA7 (UniProt M0R0N0),-0.091,,0.23,,
MLX (UniProt Q9UH92),-0.055,0.032,,0.093,-0.011
OPHN1 (UniProt O60890),-0.209,0.033,,0.008,0.07

Target,log2 fold change [1],log2 fold change [2],log2 fold change [3],log2 fold change [4],log2 fold change [5]
MITF (UniProt O75030),,,-0.059,,
NANS (UniProt Q9NR45),-0.031,0.065,0.071,-0.015,-0.024
NEK3 (UniProt P51956),,0.204,0.053,-0.032,-0.094
MSANTD2 (UniProt Q6P1R3),,,0.06,0.028,
NUDT6 (UniProt P53370),,0.073,0.34,-0.023,-0.212
NELFCD (UniProt Q8IXH7),-0.022,0.155,0.214,,0.034
NCBP2AS2 (UniProt Q69YL0),0.02,0.019,0.048,-0.038,-0.003
MMS19 isoform 8 (UniProt Q96T76),-0.034,-0.001,0.133,0.002,-0.003
MRPS12 (UniProt O15235),0.019,-0.121,-0.176,0.093,0.061
NELFA (UniProt Q9H3P2),-0.016,0.213,0.056,-0.07,0.035
NMT1 (UniProt P30419),0,0.032,-0.001,0.076,-0.018
MRM2 (UniProt Q9UI43),,0.021,0.071,0,-0.052
"NA, A0A1W2PSA9",,-0.046,,0.006,0.104
NUDT7 (UniProt P0C024),-0.077,,,-0.047,
NAP1L1 (UniProt B7Z9C2),0.003,,0.134,,
NUMBL (UniProt Q9Y6R0),-0.058,-0.084,0.009,,-0.009
MKNK1 (UniProt Q9BUB5),-0.056,0.039,0.065,0.03,-0.009
NOLC1 isoform 3 (UniProt Q14978),,0.007,,,-0.021
